PubChem BioAssay (NCI)
This is part of a sample that, as a whole, favours compounds with a hit. Of some 83,000 tested, about 20% had one in any assay.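 Single-concentration screen, 48 h exposure, 96-well plates. Endpoint: percent growth. Below 10 = active.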 The source made the active and inactive calls.

What was measured:
Experiment in all cases: NCI-60 one-dose screen, 48 h (100 = growth as untreated, 0 = no growth, -100 = all killed)
Conditions in all cases: 10 µM unless noted
NCI-H23 lung = system: NCI-H23 lung
NCI-H226 lung = system: NCI-H226 lung
NCI-H322M lung = system: NCI-H322M lung
HOP-62 NSCLC = system: HOP-62 NSCLC
NCI-H460 lung = system: NCI-H460 lung
HOP-92 NSCLC = system: HOP-92 NSCLC
NCI-H522 lung = system: NCI-H522 lung
A549/ATCC NSCLC = system: A549/ATCC NSCLC
786-0 renal = system: 786-0 renal
COLO 205 colon = system: COLO 205 colon
DU-145 prostate = system: DU-145 prostate
MALME-3M melanoma = system: MALME-3M melanoma
MDA-MB-231 breast = system: MDA-MB-231 breast
RXF 393 renal = system: RXF 393 renal
SF-268 CNS = system: SF-268 CNS
SF-295 CNS = system: SF-295 CNS
SF-539 CNS = system: SF-539 CNS
UACC-257 melanoma = system: UACC-257 melanoma
M14 melanoma = system: M14 melanoma

Measured: growth

Cc1cc(N2CCN(C)CC2)nc(NC2CCCC(Nc3ccnc4cc(Cl)ccc34)C2)n1 (stereo not drawn)
active: NCI-H226 lung 5.72% | NCI-H322M lung -6.32% | HOP-62 NSCLC -31.2% | NCI-H460 lung -26.6% | HOP-92 NSCLC -69.9% | NCI-H522 lung -46.4% | A549/ATCC NSCLC 3% | 786-0 renal -60.5% | COLO 205 colon -76.1% | MALME-3M melanoma -82.9% | MDA-MB-231 breast -76.4% | RXF 393 renal -62.2% | SF-268 CNS -2.4% | SF-295 CNS -71.8% | SF-539 CNS -84.3% | UACC-257 melanoma -73.6% | M14 melanoma -86.4%
inactive: NCI-H23 lung 35.9% | DU-145 prostate 16.9%

CC(O)CN(CC(C)O)c1ccc2c(c1)Cc1cc([N+](=O)[O-])ccc1-2 (stereo not drawn)
inactive: NCI-H23 lung 93.5% | NCI-H226 lung 101% | NCI-H322M lung 65.8% | HOP-62 NSCLC 102% | NCI-H460 lung 104% | HOP-92 NSCLC 88.7% | NCI-H522 lung 80% | A549/ATCC NSCLC 119% | 786-0 renal 107% | COLO 205 colon 104% | DU-145 prostate 101% | MALME-3M melanoma 83.7% | MDA-MB-231 breast 99.6% | RXF 393 renal 105% | SF-268 CNS 85.2% | SF-295 CNS 90.3% | SF-539 CNS 92.4% | UACC-257 melanoma 125% | M14 melanoma 106%

CCNC(=O)Oc1ccc(/C(=C(\C)c2ccc(Cl)cc2)c2ccc(OCCN(CC)CC)cc2)cc1
active: NCI-H460 lung 7.6% | COLO 205 colon -57.8% | MALME-3M melanoma -50.6% | UACC-257 melanoma -54.9% | M14 melanoma -63.3%
inactive: NCI-H23 lung 65.6% | NCI-H226 lung 76.7% | NCI-H322M lung 68.7% | HOP-62 NSCLC 54.6% | HOP-92 NSCLC 57.9% | NCI-H522 lung 55.4% | A549/ATCC NSCLC 45.8% | 786-0 renal 24.7% | DU-145 prostate 67.6% | MDA-MB-231 breast 44.3% | RXF 393 renal 31.4% | SF-268 CNS 51.7% | SF-295 CNS 21.3% | SF-539 CNS 58.2%

O=C1/C(=C/c2ccccc2O)N=C2SCCCN12
inactive: NCI-H23 lung 80.9% | NCI-H226 lung 97.2% | NCI-H322M lung 97.5% | HOP-62 NSCLC 88.4% | NCI-H460 lung 103% | HOP-92 NSCLC 80.9% | NCI-H522 lung 79.7% | A549/ATCC NSCLC 101% | 786-0 renal 98.8% | COLO 205 colon 99.9% | DU-145 prostate 103% | MALME-3M melanoma 95.1% | MDA-MB-231 breast 78.8% | RXF 393 renal 112% | SF-268 CNS 99.5% | SF-295 CNS 98.6% | SF-539 CNS 95.4% | UACC-257 melanoma 103% | M14 melanoma 102%

CCCCCC(=O)Oc1ccc(/C(=C(\C)c2ccc(OC)cc2)c2ccc(OCCN3CCCCC3)cc2)cc1
inactive: NCI-H23 lung 67.1% | NCI-H226 lung 98.7% | NCI-H322M lung 78.2% | HOP-62 NSCLC 63.1% | NCI-H460 lung 51.6% | HOP-92 NSCLC 81.7% | NCI-H522 lung 74.6% | A549/ATCC NSCLC 53.2% | 786-0 renal 46.8% | DU-145 prostate 79.8% | MALME-3M melanoma 64.3% | MDA-MB-231 breast 66.1% | RXF 393 renal 70.2% | SF-268 CNS 71.1% | SF-295 CNS 38.9% | SF-539 CNS 40.8%
active: COLO 205 colon -32.6% | UACC-257 melanoma 8.72% | M14 melanoma -39.2%

CCOC(=O)c1c(C(=O)OCC)c2cc(-c3ccn4c(C(=O)c5ccccc5)c(C(=O)OCC)c(C(=O)OCC)c4c3)ccn2c1C(=O)c1ccccc1
inactive: NCI-H23 lung 88.8% | NCI-H226 lung 93.1% | NCI-H322M lung 99.9% | HOP-62 NSCLC 97.4% | NCI-H460 lung 98.3% | HOP-92 NSCLC 52.4% | NCI-H522 lung 75.6% | A549/ATCC NSCLC 91.5% | 786-0 renal 98.4% | COLO 205 colon 109% | DU-145 prostate 100% | MALME-3M melanoma 87.3% | MDA-MB-231 breast 82.8% | RXF 393 renal 96.7% | SF-268 CNS 85% | SF-295 CNS 106% | SF-539 CNS 89.9% | UACC-257 melanoma 95.1% | M14 melanoma 101%

CCN(CC)c1ccc2c(c1)Oc1nc(N)c(C#N)c(N)c1C2Sc1ccc(SC)cc1 (stereo not drawn)
active: NCI-H23 lung -22.7% | NCI-H226 lung -46.9% | NCI-H322M lung -15.1% | HOP-62 NSCLC -25.3% | NCI-H460 lung -15.3% | HOP-92 NSCLC -12.5% | NCI-H522 lung -50.8% | A549/ATCC NSCLC -2.37% | 786-0 renal -39.1% | COLO 205 colon -73.6% | DU-145 prostate -48% | MALME-3M melanoma -15.9% | MDA-MB-231 breast -39.3% | RXF 393 renal -67.6% | SF-268 CNS 4.56% | SF-295 CNS -54.2% | SF-539 CNS -71.8% | M14 melanoma -42.3%
inactive: UACC-257 melanoma 55.6%
